Measurements: PubChem BioAssay AID504329 (Southern Research Specialized Biocontainment Screening …, 2011)
The whole screen tested about 340,000 compounds, of which about 1,000 (0.29%) were called active. Cut-off read from the data, not from the text of the source: inconclusive = inhibition above about 27% without an active follow-up result; inactive = below that. The list is a sample of the results. Results with a measured potency or affinity are listed apart.

test: H1N1 influenza NS1A inhibitors, functional cell based assay (AID 504329); settings: percent inhibition, at 12.5 µM, active compounds read high

| SMILES | inhibition |
| --- | --- |
| Cc1ccc(S(=O)(=O)NCCSc2ncccn2)cc1 | 2.89% (inactive) |
| C=CCNC(=S)/C(=C(/[O-])c1ccc([N+](=O)[O-])cc1)[n+]1ccccc1 | -7.17% (inactive) |
| COc1ccc(C(=O)COC(=O)CCn2nnc(-c3cccc(O)c3OC)n2)cc1 | -2.1% (inactive) |
| CN1CCN(C2=C(NS(=O)(=O)c3ccccc3)C(=O)c3ccccc3C2=O)CC1 | -2.49% (inactive) |
| CC(=O)Nc1ccc(S(=O)(=O)NC2=C(N3CCN(c4ccc(F)cc4)CC3)C(=O)c3ccccc3C2=O)cc1 | 27.2% (inactive) |
| CC1CCCN(C2=C(NS(=O)(=O)c3ccc(Br)cc3)C(=O)c3ccccc3C2=O)C1 (stereo unspecified) | 27.1% (inactive) |
| NC(=O)C1CCN(C2=C(NS(=O)(=O)c3ccccc3)C(=O)c3ccccc3C2=O)CC1 | 24.5% (inactive) |
| CC1CCN(C2=C(NS(=O)(=O)c3ccc(Cl)cc3)C(=O)c3ccccc3C2=O)CC1 | -3.44% (inactive) |
| CN(C(=O)c1cccs1)c1ccc(OCC(=O)N2CCC(C(N)=O)CC2)cc1 | -3.1% (inactive) |
| CCOC(=O)C(C#N)=C1CCN(Cc2ccccc2)CC1 | -28.1% (inactive) |
| CCOC(=O)/C(C#N)=C1\C(=O)N(Cc2ccccc2)c2ccccc21 | 13.1% (inactive) |
| O=C(N/N=C/c1cn(-c2ccccc2)nc1-c1cccnc1)c1ccccc1 | -7.1% (inactive) |
| O=C(c1ccc2ccccc2n1)N1CCN(c2ccccc2)CC1 | -4.44% (inactive) |
| Cc1ccc(NC(=O)c2ccc(Nc3c([N+](=O)[O-])cc([N+](=O)[O-])cc3[N+](=O)[O-])cc2)cc1 | 2.68% (inactive) |
| COc1ccc(NC2=NC3(CCCCC3)N=C(N)N2)cc1 | -15.4% (inactive) |
| COc1ccc(Nc2ccc3c(c2)=NC2(CCCCC2)[N+]=3[O-])cc1 | 26.2% (inactive) |
| CC(=O)c1ccc(Nc2c([N+](=O)[O-])ccc3nonc23)cc1 | 6.86% (inactive) |
| COC(=O)C1=C(c2cccc(OC)c2OC)C[C@@H]2CC[C@H]1N2C(=O)NCCS(C)=O (stereo partly specified) | -8.82% (inactive) |
| CC1Cc2ccccc2N1C(=O)COC(=O)c1ccc(Cl)c(S(=O)(=O)N2CCOCC2)c1 (stereo unspecified) | 9.33% (inactive) |
| COC(=O)c1nnn(-c2cccc(Cl)c2)c1C(=O)OC | -5.37% (inactive) |
| O=C(CN(Cc1ccc(F)cc1)C(=O)CCC(=O)Nc1nccs1)NCC1CCCO1 (stereo unspecified) | -15.5% (inactive) |
| O=C(Nc1cccc(-n2cnnn2)c1)c1ccc(C(F)(F)F)cc1 | -1.71% (inactive) |

| SMILES | inhibition |
| --- | --- |
| Cc1ccc(S(=O)(=O)c2nc(N3CCOCC3)sc2Cl)cc1 | -3.55% (inactive) |
| CC1=NN(c2ccccc2)C(=O)C1N=Nc1cccc(O)c1 (stereo unspecified) | 0.04% (inactive) |
| CC1=NN(c2ccccc2)C(=O)C1N=Nc1ccc(S(N)(=O)=O)cc1 (stereo unspecified) | 1.05% (inactive) |
| CC(=O)Nc1ccc(N2N=C(C)C(N=Nc3ccccc3)C2=O)cc1 (stereo unspecified) | 22.2% (inactive) |
| CC1=NN(c2ccccc2)C(=O)C1N=Nc1ccccc1 (stereo unspecified) | -6.95% (inactive) |
| COc1ccc(N2CCN(c3nc4c(C)cccn4c(=O)c3C=C(C#N)C#N)CC2)cc1 | -22.9% (inactive) |
| O=C(NNC(=O)c1cccs1)c1ccncc1 | -2.62% (inactive) |
| COc1ccc([C@H]2CC(=O)C=C(c3cccc4c3sc3ccccc34)C2)cc1OC | 7.03% (inactive) |
| Nc1nc(NC(=O)c2ccccc2)nn1-c1ccccc1 | -6.76% (inactive) |
| Nc1nc(NC(=O)c2ccco2)nn1-c1ccccc1 | 5.18% (inactive) |
| CCCc1cc(N2CCCC(C(=O)NCC)C2)n2ncnc2n1 (stereo unspecified) | -10% (inactive) |
| NC(=O)C1(N2CCCCC2)CCN(c2ccc3nnc(-c4ccccc4)n3n2)CC1 | -13.3% (inactive) |
| Cc1cc2ccccn2c1C(=O)c1cccc([N+](=O)[O-])c1 | 4.98% (inactive) |
| COC(=O)c1cc(C(=O)c2c(C)cc3ccccn23)cc([N+](=O)[O-])c1 | 16.9% (inactive) |
| O=C(NCCC1=CCCCC1)C(=O)NCCc1ccc(Cl)cc1 | 1.14% (inactive) |
| C=CC[C@@H](CC(=O)N[C@@H](CO)Cc1ccccc1)C(=O)N[C@H](C)COC(=O)[C@@H](CC=C)Cc1ccc(F)cc1 | -3.08% (inactive) |
| CCOC(=O)/C(=N\Nc1ncnc2ccccc12)c1ccc(C)cc1 | 12.6% (inactive) |
| COc1ccc(/C(=N/Nc2ncnc3ccccc23)C(=O)O)cc1 | 5.64% (inactive) |
| O=C(NCc1ccccn1)Nc1cc(Cl)ccc1Cl | -13.2% (inactive) |
| COc1ccc(CNC(=O)Cn2cc(C(F)(F)F)ccc2=O)cc1 | -8.07% (inactive) |
| COc1ccc(/C=C2/C(=O)N(Cc3ccccc3)N=C2C)cc1 | -0.08% (inactive) |
| CN(C)c1ccc(/C=C2\C(=O)NC(=O)N(Cc3ccc(F)cc3)C2=O)cc1 | -0.15% (inactive) |

| SMILES | inhibition |
| --- | --- |
| CC1=NN(CCC#N)C(=O)/C1=C/c1ccc(N(C)C)cc1 | 18.1% (inactive) |
| CN(C)c1ccc(C=C2C(=O)OC(C)(C)OC2=O)cc1 | 0.66% (inactive) |
| COc1ccc(CCC(=O)OCC(=O)Nc2ccccc2OC(F)F)cc1OC | -3.13% (inactive) |
| CCOC(=O)C(NC(C)=O)(Nc1ccc(S(=O)(=O)Nc2nccs2)cc1)C(F)(F)F (stereo unspecified) | -7.42% (inactive) |
| Cc1cccc(-n2c(O)c(C=Nc3cc(O)ccc3C)c3ccccc3c2=O)n1 | 3.61% (inactive) |
| COc1cc(C2C(C(C)=O)=C(O)C(=O)N2CCN(C)C)ccc1O (stereo unspecified) | -16% (inactive) |
| O=C(COC(=O)c1n[nH]c(=O)c2ccccc12)NC1CCCCC1 | -3.19% (inactive) |
| COc1cc(NC(=O)CSCc2ccc(Cl)cc2)c(C(=O)O)cc1OC | -10.8% (inactive) |
| O=C(Cc1n[nH]c(=O)c2ccccc12)Nc1cc(Cl)ccc1-n1cncn1 | -5.46% (inactive) |
| COc1ccc(C(=O)N/N=C/c2ccc(OC)c(COc3ccccc3)c2)cc1 | -10.8% (inactive) |
| COc1ccc(C(=O)N/N=C/c2ccc(OC)c(COc3ccc(F)cc3)c2)cc1 | -7.91% (inactive) |
| CCC(CC)NC(=O)CO/N=C/c1ccc(Cl)cc1Cl | 2.24% (inactive) |
| O=C(O)C1C2C=CC(C2)C1C(=O)NCCCN1CCOCC1 (stereo unspecified) | -16.9% (inactive) |
| C[C@H](CO)N1C[C@H](C)[C@@H](CN(C)S(=O)(=O)c2cccs2)Oc2ccc(NC(=O)c3ccncc3)cc2C1=O | -5.12% (inactive) |
| CCN(CC)Cc1cc(C(=O)O)c(-c2ccccc2)o1 | -10.3% (inactive) |
| CC(=O)Nc1ccc(S(=O)(=O)NC2=C(N3CCN(C)CC3)C(=O)c3ccccc3C2=O)cc1 | 7.96% (inactive) |
| CCOC(=O)C1CCN(C2=C(NS(=O)(=O)c3ccc(Br)cc3)C(=O)c3ccccc3C2=O)CC1 | 27.6% (inactive) |
| NC(=O)C1CCN(C2=C(NS(=O)(=O)c3ccc(Br)cc3)C(=O)c3ccccc3C2=O)CC1 | 23.9% (inactive) |
| CCN1CCN(C2=C(NS(=O)(=O)c3ccc(Br)cc3)C(=O)c3ccccc3C2=O)CC1 | 5.79% (inactive) |
| CCOC(=O)C1CCN(C2=C(NS(=O)(=O)c3ccc(Cl)cc3)C(=O)c3ccccc3C2=O)CC1 | -27.4% (inactive) |
| CCOC(=O)C1CCCN(c2nc3ccccc3nc2NS(=O)(=O)c2ccc(C)cc2)C1 (stereo unspecified) | -25.9% (inactive) |
| NC(=O)C1CCN(C2=C(NS(=O)(=O)c3ccc(Cl)cc3)C(=O)c3ccccc3C2=O)CC1 | -27.5% (inactive) |

| SMILES | inhibition |
| --- | --- |
| CC1CCCN(C2=C(NS(=O)(=O)c3ccc(Cl)cc3)C(=O)c3ccccc3C2=O)C1 (stereo unspecified) | 3.15% (inactive) |
| CCCN(CC(=O)Nc1ccccc1C)C(=O)CCNC(=O)c1ccccc1Cl | 0.78% (inactive) |
| O=C(c1ccccc1)N1CCCC(C(=O)N2CCc3ccccc3C2)C1 (stereo unspecified) | -4.42% (inactive) |
| Cc1ccc(C)c(NCc2n[nH]c(=S)n2-c2ccccc2)c1 | -0.26% (inactive) |
| O=C(OC(C(=O)NCC1CCCO1)c1ccccn1)c1cccs1 (stereo unspecified) | -1.32% (inactive) |
| COc1ccc(NC(=O)COC(=O)CN2C(=O)C3CCCCC3C2=O)cc1OC (stereo unspecified) | -0.56% (inactive) |
| CC(C)C[C@H](NC(=O)C1CCN(C(=O)[C@H](Cc2ccccc2)NC(=O)OC(C)(C)C)CC1)C(=O)O | -7.8% (inactive) |
| COC(=O)CCC(=O)N(CCN(Cc1ccccc1)C(=O)CCC(=O)OC)Cc1ccccc1 | 8.88% (inactive) |
| Cc1ccc(N=Nc2c(O)[nH]c(=O)[nH]c2=O)cc1S(=O)(=O)Nc1ccc(Br)cc1 | 9.19% (inactive) |
| CCc1ccc(NC(=O)CN(c2ccc(OC)cc2)S(=O)(=O)c2c(C)[nH]c(=O)[nH]c2=O)cc1 | 2.97% (inactive) |
| CN1CCN(c2ccc(S(=O)(=O)N3CCCCC3)cc2NC(=O)COc2ccc(F)cc2)CC1 | -7.14% (inactive) |
| CC(=O)C1=C(C)OC(N)=C(C#N)C1c1cc2cccc(C)c2nc1Cl (stereo unspecified) | -6.22% (inactive) |
| COc1cc(C2C(C#N)=C(N)Oc3c2ccc2ccccc32)ccc1OCC(=O)Nc1ccc(C)cc1 (stereo unspecified) | 1.8% (inactive) |
| CCc1ccc(C2C(C#N)=C(N)Oc3cc(N)ccc32)cc1 (stereo unspecified) | 0.13% (inactive) |
| CCOC(=O)C1=C(C)OC(N)=C(C#N)C1c1cc2cc(C)ccc2nc1N1CCCCC1 (stereo unspecified) | -5.59% (inactive) |
| N#CC1=C(N)Oc2c(ccc3cccnc23)C1c1ccccc1 (stereo unspecified) | 25.4% (inactive) |
| C[n+]1cccc(C2C(C#N)=C(N)Oc3c2ccc2ccccc32)c1 (stereo unspecified) | -17.7% (inactive) |
| COC(=O)C1=C(C)OC(N)=C(C#N)C1c1cc2cc(C)ccc2nc1Cl (stereo unspecified) | 11.8% (inactive) |
| COc1ccc(C2C(C#N)=C(N)Oc3c2ccc2cccnc32)cc1OC (stereo unspecified) | -15.7% (inactive) |
| CC(C)(C)c1ccc(CN(Cc2ccccc2)C(c2ccccn2)c2nnnn2C(C)(C)C)cc1 (stereo unspecified) | 9.19% (inactive) |
